Bioassay records as filed in PubChem.
Shiga toxin inh: Shiga toxin inhibition; Vero cells, Shiga toxin protein synthesis inhibition reporter; inhibition, % at 38.7 µM; hit rate 9.2% among 290,000; AID 2315; in the data active = inhibition mostly above about 28%, no sharp cut-off; inactive = mostly below about 43%; also: 0% is about no effect
Pf growth 96h: inhibits malaria parasite growth, 96 h; hit rate 6.9% among 320,000; P. falciparum luciferase reporter growth, 96 h; Potency, µM (series often up to 28.7 µM), inactives show at the highest dose activity change, negative = inhibition, hits mostly inhibitors; active = well fitted inhibition curve with a large enough effect; inconclusive = small, poorly fitted or top-dose-only effect, or another doubt; inactive = no such curve, though single readings can be large or run the other way; also: potency is read from the fitted curve at half-maximal effect; % is scaled to controls: 0 for no effect and ±100 for the full control effect
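Parasite growth measured via integrated firefly luciferase reporter in P. falciparum. Infected erythrocytes at 2% hematocrit, 0.05% parasitemia final were treated 96 hours at 37 C under 5% CO2, and luminescence was read.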
CHX counter: counter-screen hit for Shiga toxin inhibitors, cycloheximide | cell reporter, cycloheximide protein synthesis inhibition counterscreen | max response, % | hit rate 12% among 300,000; in the data active = max response mostly above about 13%, no sharp cut-off; inactive = mostly below about 14%; also: read at 38.3 µM for the half of the compounds with a filed dose; 0% is about no effect
NS1 function inh: blocks influenza NS1 protein function | Potency, µM (doses to about 46.1 µM), for inactives: at the top dose activity, positive = more growth | hit rate 0.4% among 270,000 | AID 2326; also: potency is read from the fitted curve at half-maximal effect; actives are rising curves; nearly all actives have a fitted effect of over 50% in size
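Compounds were scored for reversing the slow growth caused by influenza A NS1 in S. cerevisiae, measured by optical density at 600 nm. Assay medium contained 2% galactose at pH 6.0; NS1-free yeast of the same strain were the positive control.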
Pf growth 48h: P. falciparum growth inhibition at 48 hours (one generation) | P. falciparum luciferase growth in erythrocytes, 48 h | AID 504832 | hit rate 5.9% among 310,000 | Potency, µM (series often up to 28.7 µM), for the others: at the highest dose activity change, negative = inhibition, usual class: inhibitors; active = well fitted inhibition curve with a large enough effect; inconclusive = small, poorly fitted or top-dose-only effect, or another doubt; inactive = no such curve, though single readings can be large or run the other way; also: potency is read from the fitted curve at half-maximal effect; % is scaled to controls: 0 for no effect and ±100 for the full control effect
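First compound was added to culture medium, then infected red cells at 0.1% parasitemia and 2% hematocrit (final). After incubation at 37 C under 5% CO2, luciferase detection reagent was dispensed and light output recorded.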
SARS PLP yeast: inhibitors of SARS-CoV papain-like protease in yeast. Potency, µM (series often up to 32.9 µM), inactives show at the top dose activity, positive = growth rescue, most hits filed as activators. S. cerevisiae expressing SARS-CoV PLpro, growth rescue. hit rate 0.19% among 330,000; also: potency is read from the fitted curve at half-maximal effect; 0% is about no effect; nearly all actives have a fitted effect of over 55% in size
* hit, by the source's call; ? = inconclusive; . = no result shown; [ ] = another dose, or the depositor's remark. An excerpt weighted towards active compounds, which were near 21% of everything screened. Unless noted, calls follow the shape of the full dose curve.

SMILES | Shiga toxin inh | Pf growth 96h | CHX counter | NS1 function inh | Pf growth 48h | SARS PLP yeast
CC(=O)OCCOc1nc(N(C)C)nc(N(C)C)n1 | -4 | ? | 1 | -6% | 3% | 6%
O=C(NC1CC1)C1C2C3C4CC5C3C5C4C12 (configuration not stated) | -6 | 7% | 7 | -14% | 5.9µM* | -7%
CCCSc1nc2c(cnn2-c2ccccc2)c(=O)n1N | 50* | 471% | 43* | -8% | -7% | -1%
COc1ccc(-c2ccc(-c3noc(-c4ccccc4C)n3)c(OC)n2)cc1 | -12 | . | -1 | -17% | 0% | -1%
COc1ccc(C(=O)NNC(=O)c2cccc(F)c2)cc1 | 68* | 84% | 26* | 7% | 46% | 2%
COC(=O)C1CCN(C(=O)Cn2nnc(-c3ccccc3)n2)CC1 | 24 | 20% | 2 | 12% | 20% | 2%
CCN(CC)CCNC(=O)c1ccc(NC(=O)c2cccc(S(=O)(=O)N3c4ccccc4CC3C)c2)cc1 (configuration not stated) | -22 | -25% | -2 | -6% | 16% | -5%
CC1CCN(S(=O)(=O)c2ccc3ncn(CC(=O)N(C)Cc4ccccc4)c(=O)c3c2)CC1 | 32 | 15µM* | 1 | 1% | ? | -2%
CC(C)c1ccc(/C=N/NC(=O)c2ccccn2)cc1 | 13 | 312% | 32* | -37% | 94% | -1%
C=CCNC(=O)CN(c1cc(Cl)ccc1OC)S(=O)(=O)c1ccc(C)c([N+](=O)[O-])c1 | -8 | 86% | -3 | 2% | 2.6µM* | 0%
CC(C)c1nnc(NC(=O)CCC(=O)Nc2ccc3cn[nH]c3c2)s1 | 28 | 50% | -2 | 11% | 27% | -1%
COc1ccc(OC)c2[nH]c(=O)c(CCNC(=O)c3ccc(S(=O)(=O)N4CCCC4)cc3)cc12 | -15 | 55% | -2 | -41% | ? | 1%
O=C(COc1ccc([N+](=O)[O-])cc1)Nc1ccccc1N1CCCC1 | -12 | 27% | 1 | -6% | 0% | -1%
CCCCCCN1CC(O)=C(c2ccccc2)C1=N | -7 | . | 6 | 1% | -12% | 0%
CCCC1S/C(=N/N=C/c2ccc(OC)cc2)N(Cc2ccc(OC)cc2)C1=O (configuration not stated) | 11 | 10µM* | 19 | 30% | ? | -3%
COC(=O)c1nn(-c2nc(-c3cccc(OC)c3)cc(C(F)(F)F)n2)cc1[N+](=O)[O-] | 3 | ? | -6 | . | -6% | 0%
CC(C)CN(C(=O)c1ccc(S(=O)(=O)N2CCCC2)cc1)C1CCS(=O)(=O)C1 (configuration not stated) | . | 2% | . | . | -4% | 5%
Cc1ccc(CNS(=O)(=O)c2c(C)[nH]c(=O)[nH]c2=O)cc1 | 17 | -12% | -4 | -4% | -1% | 0%
CC1CN(C(=O)CCC(=O)NCCCN2CCN(Cc3ccccc3)CC2)c2cc(Cl)ccc2O1 (configuration not stated) | -5 | ? | -9 | -7% | ? | -3%
CCCc1ccc(C(=O)NC(=O)c2ccccc2O)cc1 | 19 | 0.37µM* | 23* | -83% | 0.066µM* | -7%
COc1ccc(CN(C)C(=O)c2ccncc2)c(OC)c1 | 5 | 28% | 0 | 9% | 7% | -4%
COc1cccc(NC(=O)CN(C)CC(=O)Nc2cccc(C(F)(F)F)c2)c1 | -7 | -14% | 2 | 4% | -24% | 1%
S=c1[nH]c(-c2ccccc2)cn1/N=C/c1cccc2ccccc12 | 33 | ? | 16 | . | ? | 4%
O=C(Nc1ccc(Cl)cc1Cl)c1cc2ccccc2o1 | 57* | -3% | 51* | 7% | 392% | 25%
CC(C)Oc1cccc(C(=O)N/N=C/c2ccoc2)c1 | 61* | 11% | 49* | 4% | 38% | 14%
CC(C)C(NS(=O)(=O)c1ccc2c(c1)OCCCO2)C(=O)O (configuration not stated) | -8 | 34% | 7 | 4% | -9% | 3%
N#C/C(=C\c1ccncc1)C(N)=O | -2 | 7% | -7 | 6% | 22% | 0%
CC(C)(C)NC(=O)CSc1nc2ccc(Nc3nc(N4CCOCC4)nc(N4CCOCC4)n3)cc2s1 | -7 | ? | 2 | 1% | 7.4µM* | 0%
